GLS inhibitor: blocks human kidney-isoform glutaminase activity; GLS enzymatic activity, qHTS titration; Potency, µM (top dose mostly 45.5 µM), actives largely listed as inhibitors; hit rate 0.21% among 410,000
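Human kidney-isoform GLS in 45 mM KH2PO4 pH 8.2, 0.02% Tween-20, with compound, started with 1mM L-Glutamine (added stock). Glutamate oxidase/HRP/Amplex red coupled fluorescence read at start and after 30 min at RT.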
Tb PGK inh: blocks T. brucei phosphoglycerate kinase; P07378; PGK/GAPDH coupled, Kinase-Glo luminescence, 60 min; Potency, µM (titrated, usually from 57.5 µM), most hits filed as inhibitors; hit rate 0.043% among 380,000; AID 602233; further: nearly all actives have a fitted effect of over 60% in size
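Recombinant glycosomal PGK reaction used 1,3-bisphosphoglycerate generated in-well by GAPDH (100nM final) in 100mM TEA pH 7.6, 5mM MgCl2, 0.01% Tween-20. After 60 minutes at room temperature, ATP was read by Kinase-Glo Plus luminescence end-point.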
RECQ1 inh-1: RECQ1 (human) helicase inhibition; hit rate 0.54% among 240,000; P46063; Potency, µM (top dose mostly 57.3 µM), usual class: inhibitors; RECQ1 DNA unwinding, red fluorescence kinetic read; further: nearly all actives have a fitted effect of over 30% in size
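50 nM RECQ1T1 preincubated 15 min with compound in Tris pH 8.0 buffer with MgCl2, DTT, Tween-20 and 2.5 ug/ml poly(dI-dC); started with 200 nM TAMRA/BHQ-2 forked duplex and 2 mM ATP. Unwinding read as fluorescence (525/598 nm), two reads 2 h apart.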
APEX1 inh: blocks human APE1 abasic DNA cleavage | P27695 | recombinant APE1, TAMRA/BHQ-2 abasic DNA cleavage fluorescence | Potency, µM (titrated, usually from 65.8 µM), usual class: inhibitors | hit rate 0.35% among 350,000; further: nearly all actives have a fitted effect of over 55% in size
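Activity was derived from the fluorescence gain between first and third kinetic reads (60 s intervals, ex 525/em 598 nm) after 50 nM THF-abasic TAMRA/BHQ-2 duplex was added to 0.75 nM APE1 preincubated 15 min with compound.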
FEN1 inh-1: human FEN1 inhibition | P39748 | Recombinant FEN1 flap cleavage, fluorescence, 15 min | Potency, µM (series often up to 114 µM), hits mostly inhibitors | hit rate 0.35% among 390,000; further: nearly all actives have a fitted effect of over 65% in size
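Recombinant FEN1 (10 nM) was preincubated with pin-transferred compounds for 15 min at room temperature, then flap DNA substrate (50 nM final) was added. Plates were read at 0 and 15 min, and normalized concentration–response data were fitted to a four-parameter Hill equation.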
BLM inh: inhibitors of human Bloom syndrome helicase BLM; hit rate 0.2% among 350,000; recombinant BLM DNA unwinding, fluorescence dequenching; AID 2528; P54132; Potency, µM (doses to about 56.1 µM), usual class: inhibitors; further: nearly all actives have a fitted effect of over 35% in size
RECQ1 inh conf: confirmation of human RECQ1 helicase inhibitors | shares compounds with RECQ1 inh-1 | RECQ1 helicase DNA unwinding, fluorescence | Potency, µM (highest dose often 229 µM), actives largely listed as inhibitors | hit rate 28% among 610; further: nearly all actives have a fitted effect of over 45% in size
ADP FP counter: counter-screen for RECQ1 inhibitors: ADP displacement; shares compounds with RECQ1 inh-1; ADP fluorescence polarization displacement counterscreen; Potency, µM (top dose mostly 228 µM), hits mostly inhibitors; hit rate 27% among 530; AID 2711; further: nearly all actives have a fitted effect of over 45% in size
RECQ1 inh-2: RECQ1 helicase inhibition confirmed, round 2; shares compounds with RECQ1 inh-1; recombinant RECQ1 DNA unwinding, red fluorescence; Potency, µM (doses to about 119 µM), usual class: inhibitors; hit rate 15% among 1,100; AID 504841; further: nearly all actives have a fitted effect of over 50% in size
FEN1 inh-2: FEN1 inhibition, cherry-pick retest; hit rate 79% among 880; Potency, µM, hits mostly inhibitors; shares compounds with FEN1 inh-1; FEN1 flap cleavage, TAMRA/BHQ2 fluorogenic DNA substrate; further: nearly all actives have a fitted effect of over 60% in size
Hits are given with their value; [ ] = remark or other dose. Only some compounds are listed: those with a hit (about 0.86% of all), similar ones and a draw of the others. The call rests on the fitted dose curve; in most records, active means well fitted curve in the direction sought with a large enough effect; inconclusive means small, poorly fitted or top-dose-only effect, or another doubt; inactive means no such curve, though single readings can be large; an effect the other way counts as inactive or inconclusive.

For O=C(O)c1ccc(NS(=O)(=O)c2ccc3c(c2)C2C=CCC2C(c2ccccc2F)N3)cc1 (stereo unspecified) the results were GLS inhibitor inactive, Tb PGK inh inactive, RECQ1 inh-1 inconclusive, APEX1 inh inconclusive, FEN1 inh-1 40µM, BLM inh inactive, RECQ1 inh-2 inactive and FEN1 inh-2 30.
Screening O=c1c2sc3ccccc3c2n(Cc2cccc(Cl)c2)c(=O)n1Cc1ccc(F)cc1 returned GLS inhibitor inactive, Tb PGK inh inactive, FEN1 inh-1 inactive and BLM inh inactive.
`O=C(CSc1nnc(-c2ccco2)o1)c1ccc[nH]1` gave GLS inhibitor inactive, Tb PGK inh inactive, RECQ1 inh-1 inactive, APEX1 inh inactive, FEN1 inh-1 inactive, BLM inh inconclusive and FEN1 inh-2 inconclusive.
For O=CC(=O)c1ccc(Br)cc1 the results were FEN1 inh-1 inactive.
O=C(Nc1cccc(S(=O)(=O)NC2=NCCC2)c1)c1cc(-c2ccco2)nc2ccccc12 was read as GLS inhibitor inactive, Tb PGK inh inconclusive, RECQ1 inh-1 11µM, APEX1 inh 7.9µM, FEN1 inh-1 inconclusive, BLM inh 10µM, RECQ1 inh conf 14µM, ADP FP counter 40µM, RECQ1 inh-2 inconclusive and FEN1 inh-2 76.
Cn1c(C(c2cc3ccccc3n2C)c2cc3ccccc3n2C)cc2ccccc21 was read as FEN1 inh-1 inactive.
Screening O=C(CC(Sc1ccc(Br)cc1)C(=O)O)c1ccc(Br)cc1 (stereo unspecified) returned APEX1 inh inactive and BLM inh inactive.
CC(=O)Nc1ccc(NC(=O)C(OC(=O)c2ccccc2)C(OC(=O)c2ccccc2)C(=O)O)cc1 (stereo unspecified) was read as GLS inhibitor inactive, Tb PGK inh inactive, RECQ1 inh-1 inactive, APEX1 inh inactive, FEN1 inh-1 inactive, BLM inh inactive, RECQ1 inh conf inactive and ADP FP counter inconclusive.
Screening Cc1ccc2nc(N=C(N)N)nc(C)c2c1 returned GLS inhibitor inconclusive, Tb PGK inh inactive, RECQ1 inh-1 inactive, APEX1 inh inconclusive, FEN1 inh-1 50µM, BLM inh inactive and FEN1 inh-2 34.
Screening O=C1C=CC(=O)c2c(O)c(N3CCN(CCO)CC3)c(Cl)c(O)c21 returned GLS inhibitor inconclusive, Tb PGK inh inconclusive, FEN1 inh-1 inconclusive and FEN1 inh-2 75.7.
`Cc1ccc(NS(=O)(=O)c2ccc(NC(=O)c3cccc(NC(=O)C(C)C)c3)cc2)cc1` gave GLS inhibitor inactive, Tb PGK inh inactive, RECQ1 inh-1 inconclusive, APEX1 inh inactive, FEN1 inh-1 inactive, BLM inh inactive and RECQ1 inh-2 inactive.
Screening COc1cc(/C=C2\SC(=S)N(NC(=O)c3ccncc3)C2=O)ccc1O returned GLS inhibitor inactive, Tb PGK inh inactive, RECQ1 inh-1 14µM, APEX1 inh inconclusive, FEN1 inh-1 inconclusive, BLM inh inactive, RECQ1 inh conf 50µM, ADP FP counter inactive and FEN1 inh-2 76.
`O=C(NCCCO)c1ccc2nc(-c3ccco3)c(-c3ccco3)nc2c1` gave GLS inhibitor inactive, Tb PGK inh inactive, RECQ1 inh-1 inconclusive, APEX1 inh inconclusive, FEN1 inh-1 13µM, BLM inh inactive, RECQ1 inh-2 inactive and FEN1 inh-2 67.
C/C(=N/NC(=O)c1ccco1)c1cccc(NC(=O)c2ccc(C)s2)c1 was read as GLS inhibitor inactive, Tb PGK inh inactive, RECQ1 inh-1 inactive, APEX1 inh inactive, FEN1 inh-1 inactive, BLM inh inactive and FEN1 inh-2 inconclusive.
For O=C1c2cccc3cc([N+](=O)[O-])cc(c23)C(=O)N1CCN1CCCC1 the results were GLS inhibitor inactive, Tb PGK inh inactive, RECQ1 inh-1 inconclusive, APEX1 inh inconclusive, FEN1 inh-1 14µM, BLM inh inactive, RECQ1 inh-2 25µM and FEN1 inh-2 11.
Cn1c(N)c(C(=O)COC(=O)c2ccc([N+](=O)[O-])o2)c(=O)n(C)c1=O was read as GLS inhibitor inactive, Tb PGK inh inactive, RECQ1 inh-1 inactive, APEX1 inh inactive, FEN1 inh-1 inconclusive, BLM inh inactive and FEN1 inh-2 8.5.
For O=C(O)C1Nc2c(O)cc(Cl)c([N+](=O)[O-])c2C2C=CCC12 (stereo unspecified) the results were GLS inhibitor 3.2µM, Tb PGK inh 4.5µM, RECQ1 inh-1 1.8µM, APEX1 inh 2.5µM, FEN1 inh-1 inconclusive, BLM inh 1.8µM, RECQ1 inh-2 inconclusive and FEN1 inh-2 24.
Screening O=C1NC(=O)/C(=C\c2ccc(O)cc2O)S1 returned GLS inhibitor inconclusive, Tb PGK inh inactive, RECQ1 inh-1 22µM, APEX1 inh 4µM, FEN1 inh-1 16µM, BLM inh inactive, RECQ1 inh-2 13µM and FEN1 inh-2 67.
O=C(NN1C(=O)/C(=C/C=C/c2ccco2)SC1=S)c1ccccc1O was read as GLS inhibitor inactive, Tb PGK inh inconclusive, RECQ1 inh-1 2.5µM, APEX1 inh 2µM, FEN1 inh-1 11µM, BLM inh inconclusive, RECQ1 inh conf 13µM, ADP FP counter 14µM and FEN1 inh-2 27.
For CN1/C(=C\C=C2/SC(=S)N(CC(=O)O)C2=O)C(C)(C)c2ccccc21 the results were GLS inhibitor inactive, Tb PGK inh inactive, RECQ1 inh-1 25µM, APEX1 inh 25µM, FEN1 inh-1 inconclusive, BLM inh 14µM, RECQ1 inh conf 40µM, ADP FP counter 3.2µM and FEN1 inh-2 85.
Screening Cc1ccc(-n2nc(-c3ccco3)cc2C(=O)O)c(C)c1 returned GLS inhibitor inactive, Tb PGK inh inactive, RECQ1 inh-1 20µM, APEX1 inh inconclusive, FEN1 inh-1 inactive, BLM inh inactive, RECQ1 inh-2 inconclusive and FEN1 inh-2 38.
NS(=O)(=O)c1cccc(NS(=O)(=O)c2ccc(/C=C/C(=O)OCC(=O)c3ccc(Br)cc3)cc2)c1 was read as GLS inhibitor inactive, Tb PGK inh inactive, RECQ1 inh-1 inconclusive, APEX1 inh inactive, FEN1 inh-1 inactive, BLM inh inactive and RECQ1 inh-2 inactive.

Compound activity from PubChem.
